Experimental data: PubChem BioAssay AID1865 (National Center for Advancing Translational Sciences (NCATS), 2009)
Among all 280,000 compounds or so, about 540 (0.19%) were called active. Another 2% or so got no clear call; they are omitted. The call rests on the fitted dose curve; in most records, active means well fitted activation curve with a large enough effect; inconclusive means small, poorly fitted or top-dose-only effect; inactive means flat fitted curve, though single readings scatter. The sample as a whole holds a higher share of actives than the screen did.

assay: Quantitative High-Throughput Screen for Regulators of Epigenetic Control; conditions: murine LDR cells, GFP reporter derepression, 30 h; series mostly up to 53.9 µM; GFP activation: at the top concentration; further: nearly all actives have a fitted effect of over 60% in size; on GFP activation: % of control where 0% means no effect
How it was run: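 Derepression of a silenced CMV-GFP reporter in murine LDR cells is scored by enumerating GFP-positive cells with a laser-scanning microplate cytometer after 30 hours of treatment at 37 C.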
Potency means the concentration at half of the fitted maximal effect.

GFP activation, inactive:
CCOC(=O)c1ccc(NC(=O)C2CCN(S(=O)(=O)c3ccc4c(c3)CCCC(=O)N4)CC2)cc1 -1.27%, Cc1c(Cl)cccc1NC(=O)N1CCN(C(=O)c2nsc3ccccc23)CC1 5.4%, Cc1ccc2nc(-c3ccncc3)cc(C(=O)Nc3ccc4c(c3)OCCO4)c2c1 2.23%, O=C(COc1ccc(Cl)cc1)N(Cc1ccco1)Cc1ccco1 -1.6%, COc1ccc(-c2cccc(NS(=O)(=O)c3cc(C)c(OC)c(C)c3C)c2)nn1 1.69%, Fc1ccc(Nc2nc(SCc3ccccc3Cl)nc3ccccc23)cc1 0%, O=c1nc2s/c(=C\c3ccco3)c(=O)n2nc1Cc1ccccc1 -0.952%, CCN1CCN(CCNC(=O)c2ccc(/C=C3/Sc4ccccc4N(Cc4cccc(C)c4)C3=O)cc2)CC1 4.88%, CC(C)c1ccc(S(=O)(=O)Nc2ccc(O)c(Sc3nc4ccccc4s3)c2)cc1 -3.44%, CCN1C(=O)c2cccc3c(N)ccc1c23 0.901%, Cc1ccc(NC(=O)Cn2c(=O)n(-c3ccccc3)c(=O)c3c4c(sc32)CCCC4)cc1 -1.77%, Cc1c(-c2nsc(NC(=O)c3cccc(Cl)c3)n2)nnn1-c1ccccc1C(F)(F)F -3.14%, COc1cccc(C(=O)NC2(C(F)(F)F)C(=O)Nc3c2c(=O)[nH]c(=O)n3-c2ccc(C)cc2)c1 (stereo unspecified) 0%, CC(C)(C)c1ccc(C(=O)NCC(c2ccc(Cl)cc2)N2CCOCC2)cc1 (stereo unspecified) 1.61%, Cc1ccc(-n2c3nc(=O)[nH]c(=O)c-3cc3c(Cl)cccc32)cc1 0.833%, COc1cc(NC(=O)Cn2c(=O)n(Cc3ccco3)c(=O)c3oc4ccccc4c32)cc(OC)c1 4.43%, Cc1ccc(C)c(N2CCN(C(=O)Cn3nc(C)c4sc5ccccc5c4c3=O)CC2)c1 -2.4%, Cc1cccc(C(CC(=O)NCC2(c3ccccc3)CCCC2)c2ccccc2)c1O (stereo unspecified) -0.962%, Cc1cc(C)cc(NS(=O)(=O)c2ccc(-c3cc(C)no3)s2)c1 -0.833%, CCOC(=O)c1ccc(NC(=O)CC2C(=O)N(c3ccccc3)C(=O)N2Cc2cccs2)cc1 (stereo unspecified) -0.348%, O=C(NCc1ccc2c(c1)CCN2C(=O)c1ccccc1)c1ccccc1 -0.465%, CCc1ccc(NC(=O)c2nn(-c3ccc(C)cc3)c(=O)n(C)c2=O)cc1 8.47%, Cc1ccc(NC(=O)c2cc(S(=O)(=O)NCCC3=CCCCC3)ccc2F)cc1C -1.18%, Cc1cc(C(=O)Nc2cccc(C(F)(F)F)c2)c2c(C)nn(-c3cccc(F)c3)c2n1 -1.27%, C/[N+]([O-])=C\c1ccc([N+](=O)[O-])o1 0.0128%, Cc1oc(-c2ccccc2F)nc1CN1CCC(C(=O)NCCc2ccc(Cl)cc2)CC1 -1.11%, CCc1cc2c(cc(C(=O)OC)n2Cc2nc(-c3ccc(C)cc3)oc2C)s1 2.7%, CCOc1ccc(NC(=O)c2cc3c(=O)n(Cc4cccs4)ccc3nc2C)cc1 0%, CCOc1ccccc1C(=O)Nc1ccc(S(=O)(=O)N2CCCCC2c2cccnc2)cc1 (stereo unspecified) 2.78%, COc1cccc(C(=O)Nc2ccc(-c3cc(C(F)(F)F)nn3-c3ccccc3)cc2)c1 1.08%, Cc1ccccc1C(=O)Nc1sc2c(c1C(=O)N1CCC(C)CC1)CCCC2 4.81%, Cc1ccc(Cl)cc1N1CCN(C(=O)c2cnc3c(-c4ccc(F)cc4)c(C)nn3c2C)CC1 0.833%, CCC(C(=O)Nc1cccc(Cl)c1C)n1nc(-c2ccc(C)cc2)ccc1=O (stereo unspecified) -5.49%, CS(=O)(=O)c1sc2nc(-c3ccccc3)cc(-c3ccccc3)c2c1N 1.45%, COc1ccc(OC)c(NC(=O)C2CCCN(S(=O)(=O)c3ccc4c(c3)CCCC(=O)N4)C2)c1 (stereo unspecified) 0.833%, CC(=O)Nc1cccc(Oc2cc(C#N)c(C#N)cc2N2CCOCC2)c1 -1.01%, OCc1cnc(SCc2ccc(F)cc2)n1Cc1ccc(F)cc1 0.584%, CC(C)CCN(C(=O)Nc1ccc(Cl)c(Cl)c1)C(C)c1cccs1 (stereo unspecified) -0.998%, Cc1ccc2nc(/C(C#N)=C\c3ccc(OC(=O)c4cccs4)cc3)[nH]c2c1 5.06%, Cn1cc(/C=C/c2nc3ccccc3c(=O)n2-c2cccc([N+](=O)[O-])c2)c2ccccc21 0.971%, CCCCCCc1ccc(O)cc1O 13.1%, CCNS(=O)(=O)c1ccc(NC(=O)CSc2nc(-c3ccco3)cc(C(F)(F)F)n2)cc1 -0.962%, Cc1ccc2nc(/C(C#N)=C/c3ccccc3F)[nH]c2c1 -1.59%, CSc1ccccc1-c1nnc(NC(=O)c2ccc3c(c2)OCCO3)o1 -1.64%, Cc1nn(C(C)C(=O)NCCc2ccccc2)c(=O)c2c1sc1ccccc12 (stereo unspecified) 13.4%, O=C1NCC(=O)N(Cc2ccccc2)/C1=C/c1ccccc1 -0.292%, COc1cc2[nH]c(=O)n(Cc3ccc(C(=O)NCc4ccc(C)cc4)cc3)c(=O)c2cc1OC 6.33%, COc1ccccc1-c1nnc(C2CCN(C(=O)c3ccc(Cl)cc3)CC2)o1 1.22%, O=C(NC1CCN(Cc2ccccc2)CC1)c1ccc(Cn2c(=O)c3ccccc3n(Cc3cccc(F)c3)c2=O)cc1 -0.885%, COc1ccc(Br)cc1/C=N/n1c(C)nnc1C 4.97%, COc1cc2c(cc1OC)C(COc1ccc(F)cc1)N(C(=O)c1ccccc1F)CC2 (stereo unspecified) 1.18%, Cc1ccc(-c2cnc(NCc3ccc(C(C)C)cc3)n2C)cc1 -0.242%

Potency, active:
CCOC(=O)CC1C(=O)NCCN1c1nc2c(C)cccn2c(=O)c1/C=C1\SC(=S)N(C(C)CC)C1=O (stereo unspecified) 7.08 µM, CN(c1ccccc1)c1ccc(/C=c2\s/c(=C(/C#N)C(=O)C(C)(C)C)n(Cc3ccco3)c2=O)cc1 6.31 µM, CN(C)c1nc(=Nc2cccc(Cl)c2)ss1 1.12 µM, Cc1ccc2nc(-c3ccccn3)cc(C(=O)Nc3ccc4c(c3)OCO4)c2c1 15.8 µM, CCCCCCc1cc2cc(-c3nnc(-c4ccccc4)o3)c(=O)oc2cc1O 1.78 µM, CN(C)c1ccc(/C=C2\NC(=S)N(Cc3ccccc3)C2=O)cc1 7.08 µM, CCOC(=O)C(=Cc1ccccc1OC)C(=O)OCC 22.4 µM, COc1ccc(Cn2c(=O)c3oc4ccccc4c3n(CC(=O)Nc3ccc(F)cc3F)c2=O)cc1 11.2 µM, Nc1c(C(=O)c2cccs2)sc2nsc(SCCN3CCCCC3)c12 3.55 µM
